Molecules are shown by their SMILES. “And” between values parts separate entries of the source, which are not always exact repeats. Equal entries are not always repeated. Results filed as inconclusive are left out. More than one record can exist for a structure, and the calls need not agree. The source made the active and inactive calls. The calls were made as follows: active = hit-call score of the fitted dose curve at least 0.9, where 1 is the maximum; inconclusive = response in the unintended direction; inactive = score below 0.9.

What is called AC50 is the concentration giving half of the maximal activity seen.

The experiment is described as follows: TOX21_p53_BLA_p2_viability: Viability Assessment in the Tox21 HCT-116 p53 Agonism Beta-lactamase Assay, Phase 2 (AID 2283591).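 Also: compound exposure lasted 16 h at 37 °C; actives lower the ATP signal meaning cytotoxicity.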 The text has this: TOX21_p53_BLA_p2 is a cell-based, single-readout assay that uses HCT116, a human intestinal cell line, […] in a 1536-well plate.TOX21_p53_BLA_p2_viability is an assay readout measuring cellular ATP content and detected with CellTiter-Glo Luciferase-coupled ATP quantitation.TOX21_p53_BLA_p2_viability used a type of viability reporter where loss-of-signal activity can be used to understand changes in the cell viability. Furthermore, this assay endpoint can be referred to as a secondary readout, because this assay has produced multiple assay endpoints where this one serves a viability function. To generalize the intended target to other relatable targets, this assay endpoint is annotated to the cell cycle intended target family, where the subfamily is cytotoxicity.
Thawing Method: Place 14 mL of pre-warmed thaw medium into a 15 mL of conical tub. Remove the vial of cells to be thawed from liquid nitrogen and thaw rapidly by placing at 37C in a water bath with gentle agitation for 1-2 minutes. Decontaminate the vial by wiping with 70% ethanol before opening in a biological safety cabinet. Transfer the vial contents drop-wise into 14 mL of thaw medium in a sterile 15-mL conical tub. Centrifuge cells at 900 rpm for 4 minutes and resuspend in thaw medium. Transfer contents to the T75 tissue culture flask containing Thaw Medium and place flask in a humidified 37C/5% CO2 incubator. Switch to growth medium at first passage.Propagation Method: Aspirate medium, rinse once in DPBS, add 0.25% Trypsin/EDTA and swirl to coat the cell evenly. Add an equal volume of Growth Medium to inactivate Trypsin after 2-3 minutes incubation at 37C. Centrifuge cells at 900 rpm for 4 minutes and resuspend in growth medium. Cell should be passage or fed at least twice a week.Assay Protocol: Harvest cells from culture in growth medium and resuspend in assay medium. 2.2 Dispense 4000 cells/5 uL/well into 1536-well black/clear bottom plates using a Multidrop dispenser. After the cells were incubated at 37C for 5 hours, 23 nL of compounds dissolved in DMSO were transferred to the assay plate by a PinTool resulting in a 217-fold dilution. Incubate the plates for 16 hours at 37C, 5% CO2. Add 1 uL of 6X LiveBLAzer FRET B/G (CCF4-AM) Substrate Mixture to each well using a BioRAPTR dispenser and incubate the plates at room temperature for 2 hours. Measure fluorescence intensity at 460 and 530 nm emission and 405 nm excitation by an Envision detector. Data is expressed as the ratio of 460nm/530nm emissions. Add 4 uL of Cell-titer Glo to each well using BioRAPTR and incubate the plates at room temperature for […]. For cell viability readout that measures cytotoxicity, 4 ul/well of CellTiter-Glo reagent was added into the assay plates using a Flying Reagent Dispenser. After 30 min incubation at room temperature, the luminescence intensity in the plates was measured using a ViewLux plate reader.
For the compound `CC(C)(CO)CO`, the compound was classed as inactive.
On the same count and under the same terms, the value for `O=S(=O)(O)c1cc(S(=O)(=O)O)c2c(N=Nc3ccccc3)c(O)ccc2c1` was “inactive”; that for `Cc1cc(O)c2c(c1)C(=O)c1cc(O)cc(O)c1C2=O` was “inactive”.
Still for that read-out and setting: as for `S=c1[nH][nH]c(=S)s1`, the entry is “inactive”; as for `CC(=O)Nc1cc(S(=O)(=O)O)cc2cc(S(=O)(=O)O)c(N=Nc3ccccc3)c(O)c12`, “inactive”.
On the same count and under the same terms, as for `Nc1ccc(O)c(N)c1`, the entry is “inactive”.
With `[Na+]`, the outcome was inactive.
Same read-out and setting: as for `O=[N+]([O-])c1cc(N(CCO)CCO)ccc1NCCO`, the entry is “inactive”; as for `COC(=O)C(C)Oc1ccc(Oc2ncc(C(F)(F)F)cc2Cl)cc1` (stereo not given), “inactive”; as for `NC(=O)c1cccnc1`, “inactive”.
Same read-out and setting: the value for `CCNC(=S)NCC` was “inactive”.
Still for that read-out and setting: the value for `CC(=O)c1ccc(O)cc1` was “inactive”; that for `C=C(C)C(N)=O` was “inactive”.
In the case of `CC(O)CNCC(C)O` (stereo not given), the compound was classed as inactive.
Consider `CC1(C)CC(N)CC(C)(CN)C1` (stereo not given), for which the call was inactive.
Still for that read-out and setting: as for `CC(C)(C)c1cccc(O)c1`, the entry is “inactive”; as for `CC(C)C(=O)OCC=Cc1ccccc1`, “inactive”.
Consider `CC/C(=C(\c1ccccc1)c1ccc(OCCN(C)C)cc1)c1ccccc1`, for which the compound was classed as inactive; the AC50 was 33.7 µM (active) and 69.5 µM (active) and 35.2 µM (active).
As for `CC(=O)C1C(=O)C=C(C)OC1=O` (stereo not given), the outcome was inactive.
`CC(C)=CCCC(C)=CC(=O)O`: the call was inactive.
As to `Nc1cc([N+](=O)[O-])ccc1C(=O)O`, the result was inactive.
For `CC1COC(=O)O1` (stereo not given), the compound was classed as inactive.
With `C[Si]1(C)N[Si](C)(C)N[Si](C)(C)N1`, the outcome was inactive.
Regarding `COc1ccccc1NC(=O)CC(C)=O`, the compound was classed as inactive.
On the same count and under the same terms, as for `NC(N)=NC(N)=NCCc1ccccc1`, the entry is “inactive”; as for `CCCCCCCC1CCCC1=O` (stereo not given), “inactive”.
On to `Cc1cc(N)n(-c2ccccc2)n1`, for which the call was inactive.
Still for that read-out and setting: the value for `CCCC(O)C(CC)CO` (stereo not given) was “inactive”; that for `c1ccc(Cc2ccccc2)cc1` was “inactive”.
Still for that read-out and setting: the value for `CCCCCC1C(=O)CCC1CC(=O)OC` (stereo not given) was “inactive”.
With `CC1=CC(C)C(C=O)C(C)C1` (stereo not given) (tested in a mixture with another compound), the outcome was inactive.
The same measure, in the same setting: the value for `C1=COCCC1` was “inactive”.
The same measure, in the same setting: as for `CC1=CCC(C(C)(C)O)CC1` (stereo not given), the entry is “inactive”.
On the same count and under the same terms, the value for `C[C@]12CC[C@@H]3c4ccc(O)cc4CC[C@H]3[C@@H]1CC[C@@H]2O` was “inactive”; that for `CC(C)COC(=O)c1ccccc1` was “inactive”.
In the case of `CC(C)N1C(=O)c2ccccc2C1=O`, the compound was classed as inactive.
Same read-out and setting: as for `NC(N)=S`, the entry is “inactive”.
The same measure, in the same setting: the value for `C=C(C)C(=O)OCCN(C)C` was “inactive”.
Still for that read-out and setting: as for `CC(O)COCC(C)O` (stereo not given), the entry is “inactive”.

Values taken from PubChem BioAssay (EPA / NIEHS).
